# About 83,000 compounds went through this panel and 20% of them were active in at least one assay; those are over-represented in the sample as a whole.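 Activity criterion: percent growth below 10, measured after cells in 96-well plates were exposed to a single compound concentration for 48 hours.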 Values without a mark were called inactive. Activity calls are given as the source filed them.
# What was measured:
# Experiment in all cases: NCI-60 one-dose screen, 48 h (100 = growth as untreated, 0 = no growth, -100 = all killed)
# Conditions in all cases: 10 µM unless noted
# SK-MEL-2 melanoma = system: SK-MEL-2 melanoma
# EKVX NSCLC = system: EKVX NSCLC
# SN12C renal = system: SN12C renal
# UO-31 renal = system: UO-31 renal
# TK-10 renal = system: TK-10 renal
# ACHN renal = system: ACHN renal
# A498 renal = system: A498 renal
# CCRF-CEM leukemia = system: CCRF-CEM leukemia
# MOLT-4 leukemia = system: MOLT-4 leukemia
# SR leukemia = system: SR leukemia
# RPMI-8226 leukemia = system: RPMI-8226 leukemia
# OVCAR-8 ovarian = system: OVCAR-8 ovarian
# OVCAR-5 ovarian = system: OVCAR-5 ovarian
# OVCAR-4 ovarian = system: OVCAR-4 ovarian
# SK-OV-3 ovarian = system: SK-OV-3 ovarian
# IGROV1 ovarian = system: IGROV1 ovarian
# OVCAR-3 ovarian = system: OVCAR-3 ovarian
# HS 578T breast = system: HS 578T breast
# NCI/ADR-RES ovarian = system: NCI/ADR-RES ovarian
# T-47D breast = system: T-47D breast
SMILES,growth (SK-MEL-2 melanoma),growth (EKVX NSCLC),growth (SN12C renal),growth (UO-31 renal),growth (TK-10 renal),growth (ACHN renal),growth (A498 renal),growth (CCRF-CEM leukemia),growth (MOLT-4 leukemia),growth (SR leukemia),growth (RPMI-8226 leukemia),growth (OVCAR-8 ovarian),growth (OVCAR-5 ovarian),growth (OVCAR-4 ovarian),growth (SK-OV-3 ovarian),growth (IGROV1 ovarian),growth (OVCAR-3 ovarian),growth (HS 578T breast),growth (NCI/ADR-RES ovarian),growth (T-47D breast)
CC(C)(C#N)c1cc(F)cc(C(=O)Nc2cc(Nc3ncccc3-c3ncnc4nc[nH]c34)ccc2F)c1,-12.8% (active),59.5%,56.7%,12.8%,49%,38.5%,-4.87% (active),38.9%,29.2%,35.5%,23.7%,41.1%,37%,70.3%,63.7%,15.4%,55.2%,39.9%,37.1%,42.8%
CC1(C)Cc2c(Br)c(Br)c(Br)c(OCC(O)CN3CCOCC3)c2O1 (stereo not given),-46.5% (active),102%,104%,-87.3% (active),67%,93.4%,84.3%,9.89% (active),40.1%,24.9%,20.8%,88.9%,99.7%,99.5%,110%,-83.4% (active),57%,98.1%,81.2%,108%
CC(C)(C)CC(C)(C)Cc1ccc(OCCOCC[N+](C)(C)Cc2ccccc2)cc1,28.4%,74.7%,8.79% (active),97.1%,49.4%,97.4%,63.8%,10%,7.43% (active),-27.8% (active),-53.4% (active),22.8%,74%,7.03% (active),46.9%,-16.7% (active),0.137% (active),26.3%,99.9%,0.793% (active)
C#C[C@@]1(O)[C@@H](CO)O[C@@H](n2cc(F)c3c(N)ncnc32)[C@@H]1O,-1.11% (active),1.34% (active),2.43% (active),-15.5% (active),3.69% (active),-10.6% (active),-76% (active),13.3%,4.47% (active),12.9%,5.11% (active),9.54% (active),9.96% (active),4.75% (active),-7.75% (active),-17.4% (active),10.9%,28.4%,4.76% (active),-13.8% (active)
COc1ccc2nc(-c3ccc(OC)c(OC)c3)cc(-c3nnc(SCC(=O)Nc4ccc(/C(C)=N\O)cc4)n3-c3ccccc3)c2c1,80.7%,88.8%,80.7%,54.2%,65.9%,75.5%,77.9%,40%,33.8%,54.7%,47.7%,72.4%,102%,95.5%,101%,28.1%,87.8%,72.2%,77.2%,45.8%
Cc1nc2sc(C(=O)Nc3ccccc3Cl)c(N)c2cc1C(C)O (stereo not given),75%,89%,89.4%,96.3%,81.7%,96.2%,70.7%,79.5%,64%,33.2%,88.1%,95%,97.8%,97.9%,78.7%,92.9%,88.8%,88.1%,71.7%,86.4%
O=C(Nc1nc2ccc(C(F)(F)F)cc2s1)c1cc(Cl)ccc1O,-11.4% (active),-1.23% (active),9.78% (active),7.2% (active),4.94% (active),2.6% (active),-26.8% (active),15%,1.46% (active),0.767% (active),-5.53% (active),12.9%,28%,20.2%,-16.2% (active),30.8%,8.08% (active),5.64% (active),-4.36% (active),-5.13% (active)
CN(C)c1ccc(-c2ccc3[nH]c(=O)nc(-c4ccc(F)cc4)c3c2)cn1,30.8%,55.9%,45.3%,52.9%,73.7%,52.3%,18.5%,12%,28.1%,18.3%,46.9%,43.5%,79.9%,66.5%,36.2%,53.8%,6.67% (active),28.5%,51.7%,36.6%
